# Data taken from PubChem BioAssay.
# A number with no mark means an inactive call. Calls of active or inactive are those of the source. Rule as the data show it, unless noted: active = inhibition above about 44%; inactive = the rest.
# Legend:
# [1] = StAR promoter reporter inhibitors, counter-screen for LRH-1 inverse agonist project, cell-based, luminescence, high throughput (AID 651611; in the data active = inhibition above about 28%); conditions: StAR promoter luciferase reporter counterscreen, at 3.6 µM, hits give high values
# [2] = target: Nuclear receptor subfamily 5 group A member 2 (Homo sapiens) (UniProt O00482); experiment: NR5A2 activity suppression in reporter cells – cell-based, luminescence, confirmation (AID 651613; in the data active = inhibition above about 42%;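 also: HEK293T cells co-transfected with LRH-1 and StAR promoter luciferase reporter; 0% = vehicle wells and 100% = parental cells lacking receptor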); conditions: cell-based LRH-1 luciferase reporter, inverse agonism; at 3.6 µM; hits give high values
# [3] = target: Steroidogenic factor 1 (Homo sapiens) (UniProt Q13285); experiment: inverse agonism at SF1 nuclear receptor – cell-based, luminescence, high throughput, counter-screen for LRH-1 inverse agonist project (AID 651614); conditions: cell-based SF1 luciferase reporter, at 3.6 µM, hits give high values;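 also: cells cotransfected with StAR promoter reporter and SF1 expression vector; 0% = vehicle on cells with receptor and 100% = vehicle on cells lacking receptor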
# [4] = compounds suppressing VP16-driven luciferase signal – cell-based, luminescence, high throughput, counter-screen for LRH-1 inverse agonist project (AID 651615; in the data active = inhibition above about 33%); conditions: Gal4-VP16 luciferase reporter cells, at 3.6 µM, hits give high values
# Sequence of Steroidogenic factor 1 (Homo sapiens) (Q13285 whole entry, looked up, the tested form may be a part): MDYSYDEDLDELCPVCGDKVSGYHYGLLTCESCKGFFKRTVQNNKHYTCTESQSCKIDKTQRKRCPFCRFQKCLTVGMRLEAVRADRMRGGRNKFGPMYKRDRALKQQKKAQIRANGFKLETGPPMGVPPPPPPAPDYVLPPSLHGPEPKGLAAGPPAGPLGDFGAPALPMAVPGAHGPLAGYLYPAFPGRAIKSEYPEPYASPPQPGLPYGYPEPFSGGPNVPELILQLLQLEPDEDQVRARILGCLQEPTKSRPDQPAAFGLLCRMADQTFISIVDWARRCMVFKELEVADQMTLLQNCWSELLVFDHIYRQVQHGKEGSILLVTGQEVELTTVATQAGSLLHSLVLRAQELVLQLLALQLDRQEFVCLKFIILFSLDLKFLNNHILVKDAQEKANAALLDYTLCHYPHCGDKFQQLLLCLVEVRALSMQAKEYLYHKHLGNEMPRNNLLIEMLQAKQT
# Sequence of Nuclear receptor subfamily 5 group A member 2 (Homo sapiens) (O00482 whole entry, looked up): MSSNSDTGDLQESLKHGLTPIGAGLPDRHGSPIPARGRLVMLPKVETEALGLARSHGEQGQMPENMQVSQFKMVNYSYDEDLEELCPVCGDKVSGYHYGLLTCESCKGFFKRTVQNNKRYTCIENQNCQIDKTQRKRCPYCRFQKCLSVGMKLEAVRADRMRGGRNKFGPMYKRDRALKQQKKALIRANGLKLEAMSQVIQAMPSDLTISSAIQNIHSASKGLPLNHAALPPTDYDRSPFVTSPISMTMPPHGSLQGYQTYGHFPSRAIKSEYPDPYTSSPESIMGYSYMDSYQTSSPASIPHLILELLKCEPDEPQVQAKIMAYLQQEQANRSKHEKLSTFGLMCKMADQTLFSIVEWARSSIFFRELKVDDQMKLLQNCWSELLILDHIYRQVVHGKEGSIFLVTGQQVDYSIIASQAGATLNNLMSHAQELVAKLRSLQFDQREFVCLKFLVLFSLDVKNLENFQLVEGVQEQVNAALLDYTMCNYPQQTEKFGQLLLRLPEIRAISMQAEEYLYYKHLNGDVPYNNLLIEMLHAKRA
SMILES,inhibition [1],inhibition [2],inhibition [3],inhibition [4]
CC(C)C(=O)Nc1ccc(C(=O)CN2C(=O)NC3(CCOc4ccccc43)C2=O)cc1 (stereo unspecified),8.93%,37.1%,36.7%,7.98%
Cn1c(SCC(=O)Nc2ccc(N3CCOCC3)cc2)nnc1-c1ccccc1,0.41%,46.2% (active),47.5% (active),-12.2%
COc1ccc(CC(N)c2csc(Nc3ncccn3)n2)cc1 (stereo unspecified),49.2% (active),26.2%,33.1%,15.5%
O=C(COC(=O)C1CC(=O)N(Cc2ccccc2)C1)Nc1ccc2c(c1)OCO2 (stereo unspecified),6.45%,50.9% (active),54.8% (active),-9.97%
Cc1ccn2c(=O)nc(SCC(=O)Nc3ccc4c(c3)OCCO4)nc2c1,-9.07%,49.3% (active),51% (active),-15.9%
CC(=O)N(/N=C/c1ccc([N+](=O)[O-])o1)c1nc2ccccc2c(=O)n1-c1ccccc1,19.4%,69% (active),55.2% (active),2.37%
Cc1c(C)c2ccc(OCC(=O)N3CC[C@@]4(O)CCCC[C@H]4C3)cc2oc1=O,14.5%,39%,25.6%,-3.1%
O=C(CSc1ccccn1)Nc1nonc1[N+](=O)[O-],10.8%,16.9%,26.5%,-15.1%
OC1(c2ccc(OC(F)F)cc2)CSC(=Nc2cccnc2)N1C1CC1 (stereo unspecified),11.3%,43.3% (active),48.8% (active),40% (active)
